From PMC11062922 (Nature Chemical Biology, 2023)
Where two headings read alike, the source gives them in different places.

Tests used:
Parameters in all cases: species or system human, MV4-11 + K-562 + COLO205 + SK-N-BE2 + OVCAR-8
[1] = tested on: ACAD11; details: read-out: apparent Kd, compound concentrations: 100 nM and 1000 nM (sheet 'Samples'), n = 1
[2] = tested on: ERBB3; details: read-out: apparent Kd, compound concentrations: 100 nM and 1000 nM (sheet 'Samples'), n = 1
[3] = tested on: IRAK3; details: read-out: apparent Kd, compound concentrations: 100 nM and 1000 nM (sheet 'Samples'), n = 1
[4] = tested on: ABCD3; details: read-out: apparent Kd; compound concentrations: 100 nM and 1000 nM (sheet 'Samples'), CATDS: 0.16057119825567601; n = 1
[5] = tested on: PYGL; details: read-out: apparent Kd, n = 1
[6] = tested on: AURKA; details: read-out: apparent Kd, n = 1
[7] = tested on: MAPK9; details: read-out: apparent Kd, compound concentrations: 100 nM and 1000 nM (sheet 'Samples'), n = 1
[8] = tested on: STK10; details: read-out: apparent Kd, n = 1
[9] = tested on: BUB1; details: read-out: apparent Kd, compound concentrations: 100 nM and 1000 nM (sheet 'Samples'), n = 1
[10] = tested on: CDK4; details: read-out: apparent Kd, n = 1
[11] = tested on: LIMK1; details: read-out: apparent Kd, n = 1
[12] = tested on: SIK3; details: read-out: apparent Kd, compound concentrations: 100 nM and 1000 nM (sheet 'Samples'), n = 1
[13] = tested on: TESK1; details: read-out: apparent Kd, compound concentrations: 100 nM and 1000 nM (sheet 'Samples'), n = 1
[14] = tested on: EPHA5; details: read-out: apparent Kd, compound concentrations: 100 nM and 1000 nM (sheet 'Samples'), n = 1
[15] = tested on: PKN3; details: read-out: apparent Kd, n = 1
[16] = tested on: EPHB3; details: read-out: apparent Kd; compound concentrations: 100 nM and 1000 nM (sheet 'Samples'), CATDS: 6.3203902610818402E-2; n = 1
[17] = tested on: PIM2; details: read-out: apparent Kd, n = 1
[18] = tested on: PIK3CG; details: read-out: apparent Kd, compound concentrations: 100 nM and 1000 nM (sheet 'Samples'), n = 1
[19] = tested on: PRKAG1; details: read-out: apparent Kd, n = 1
[20] = compound concentrations:100 nM and 1000 nM (sheet 'Samples')

SMILES: COc1cccc(-n2ncc3c(N/N=C/c4ccc(C(=O)NCCN(C)C)cc4)ncnc32)c1.Cl [GW784307A]
- potency estimated from few doses ([1]; CATDS: 2.6823851715364801E-2): 1620 nM
- potency estimated from few doses ([2]; CATDS: 3.16220170710034E-2): 874 nM
- potency estimated from few doses ([3]; CATDS: 2.7757665118228601E-2): 1410 nM

SMILES: CCc1nc(-c2cccc(N(C)S(=O)(=O)c3ccccc3)c2)c(-c2ccnc(Nc3ccc(N4CCN(C(C)=O)CC4)nc3)n2)s1 [GSK1645895A]
- potency estimated from few doses [4]: 1310 nM

SMILES: COc1cc(Nc2nccc(N3CCC(NC(=O)C4COc5ccccc5O4)C3)n2)cc(OC)c1OC (stereo not shown) [GSK1379761A]
- potency estimated from few doses ([3]; CATDS: 0.29618099534974801): 900 nM

SMILES: Cl.Cl.Cl.c1ccc(Oc2ccc(Nc3ccnc4cc(-c5ccc(CN6CCNCC6)o5)ccc34)cc2)nc1.c1ccc(Oc2ccc(Nc3ccnc4cc(-c5ccc(CN6CCNCC6)o5)ccc34)cc2)nc1 [GW567142A]
- potency estimated from few doses ([5]; compound concentrations: 100 nM and 1000 nM (sheet 'Samples'), CATDS: 1.6934358184527699E-2): 2080 nM

SMILES: COc1cc(Nc2nccc(N3CCC(NC(=O)c4cccc(C#N)c4)C3)n2)cc(OC)c1OC (stereo not shown) [GSK1379751A]
- potency estimated from few doses ([3]; CATDS: 0.26615341135904602): 510 nM

SMILES: COc1cccc(-n2cnc3c(N/N=C/c4ccncc4)ncnc32)c1 [GW813360X]
- potency estimated from few doses ([2]; CATDS: 0.18333833775407599): 961 nM

SMILES: CNC(=O)c1ccccc1Nc1nc(Nc2cccc(CS(C)(=O)=O)c2)ncc1C.O=CO [GSK1520489A]
- potency estimated from few doses ([6]; compound concentrations: 100 nM and 1000 nM (sheet 'Samples'), CATDS: 6.1882254370992797E-2): 16.9 nM
- potency estimated from few doses ([3]; CATDS: 6.3642542209879499E-2): 16.2 nM
- potency estimated from few doses ([7]; CATDS: 1.0219205948468601E-2): 1170 nM
- potency estimated from few doses ([8]; compound concentrations: 100 nM and 1000 nM (sheet 'Samples'), CATDS: 2.4296695352096099E-2): 88.5 nM

SMILES: CC(C)c1nc(-c2cccc(NS(=O)(=O)c3c(F)cccc3F)c2)c(-c2ccnc(Nc3ccc(N4CCOCC4)nc3)n2)s1.Cl [GSK1723980B]
- potency estimated from few doses ([9]; CATDS: 3.0141053938719398E-2): 191 nM
- potency estimated from few doses ([10]; compound concentrations: 100 nM and 1000 nM (sheet 'Samples'), CATDS: 1.44710084593789E-2): 1810 nM
- potency estimated from few doses ([11]; compound concentrations: 100 nM and 1000 nM (sheet 'Samples'), CATDS: 8.5923205073472897E-2): 36.9 nM
- potency estimated from few doses ([12]; CATDS: 1.4935731096458E-2): 1520 nM
- potency estimated from few doses ([13]; CATDS: 3.6756821103285202E-2): 132 nM

SMILES: CC(C)c1nc(-c2cccc(NS(=O)(=O)c3c(F)cccc3F)c2F)c(-c2ccnc(Nc3ccc(N4CCOCC4)nc3)n2)s1 [GSK2008607A]
- potency estimated from few doses ([9]; CATDS: 2.5044910199505301E-2): 721 nM
- potency estimated from few doses ([11]; compound concentrations: 100 nM and 1000 nM (sheet 'Samples'), CATDS: 3.4604855317968697E-2): 358 nM
- potency estimated from few doses ([13]; CATDS: 2.61955130991521E-2): 646 nM

SMILES: CN(C)Cc1ccc(-c2ccc3c(Nc4ccc(Oc5ccccn5)cc4)ccnc3c2)o1 [GW567148X]
- potency estimated from few doses ([14]; CATDS: 2.06539246385424E-2): 902 nM
- potency estimated from few doses ([15]; compound concentrations: 100 nM and 1000 nM (sheet 'Samples'), CATDS: 1.7061922393971401E-2): 1730 nM

SMILES: Cc1ccc(O)cc1Nc1ccnc2ccc(C(C)(C)C)cc12 [GW856805X]
- potency estimated from few doses ([14]; CATDS: 8.5514092870098604E-2): 16.4 nM
- potency estimated from few doses [16]: 31.7 nM

SMILES: CC(=O)N1CCN(c2ccc(Nc3nccc(-c4sc(C(C)C)nc4-c4cccc(NS(=O)(=O)c5ccccc5)c4)n3)cn2)CC1 [GSK1645872A]
- potency estimated from few doses ([9]; CATDS: 3.26865073204873E-2): 604 nM
- potency estimated from few doses ([10]; compound concentrations: 100 nM and 1000 nM (sheet 'Samples'), CATDS: 2.3530905499939799E-2): 1530 nM
- potency estimated from few doses ([11]; compound concentrations: 100 nM and 1000 nM (sheet 'Samples'), CATDS: 9.09760903229518E-2): 111 nM

SMILES: CN1CCN(Cc2ccc(NC(=O)Nc3ccc(N(C)c4ccnc(Nc5ccc(CS(C)(=O)=O)cc5)n4)cc3)cc2)CC1.Cl [GW827654A]
- potency estimated from few doses ([6]; compound concentrations: 100 nM and 1000 nM (sheet 'Samples'), CATDS: 6.4898936627914502E-2): 288 nM

SMILES: N#Cc1cnc2cc(-c3cnc(CNCCN4CCOCC4)s3)ccc2c1Nc1ccc(Oc2ccccc2)cc1 [GW664114X]
- potency estimated from few doses ([2]; CATDS: 9.1270292154097404E-2): 245 nM

SMILES: COc1cc2nccc(Nc3ccc(Oc4ccccc4)cc3)c2cc1OC.Cl [GI261656A]
- potency estimated from few doses ([2]; CATDS: 4.9978680002658399E-2): 623 nM

SMILES: Fc1cc(Cl)ccc1Nc1ccnc2cc(-c3ccc(CN4CCOCC4)o3)ccc12 [GW560109X]
- potency estimated from few doses ([12]; CATDS: 5.0355620048332002E-2): 1910 nM

SMILES: Cc1cc(O)cc(C)c1/C=C/c1cncc(-c2nn[nH]n2)c1.Cl [GW441806A]
- potency estimated from few doses ([2]; CATDS: 9.8413353572783496E-2): 174 nM
- potency estimated from few doses ([8]; compound concentrations: 100 nM and 1000 nM (sheet 'Samples'), CATDS: 4.0928454430712802E-2): 2050 nM
- potency estimated from few doses ([13]; CATDS: 4.6291633424982298E-2): 1290 nM

SMILES: CC(=O)N1CCN(c2ccc(Nc3nccc(-c4sc(C(C)C)nc4-c4cccc(NS(=O)(=O)c5cccc(Cl)c5)c4)n3)cn2)CC1 [GSK1660437A]
- potency estimated from few doses ([9]; CATDS: 4.8956093582398198E-2): 873 nM
- potency estimated from few doses ([11]; compound concentrations: 100 nM and 1000 nM (sheet 'Samples'), CATDS: 8.9017548853229503E-2): 288 nM

SMILES: COc1ccc(-c2nc3n(c2-c2ccncc2)CCC3)cc1.COc1ccc(-c2nc3n(c2-c2ccncc2)CCC3)cc1.O=S(=O)(O)O.O=S(=O)(O)O [SKF-104493-B2]
- potency estimated from few doses ([1]; CATDS: 0.103649602140053): 2100 nM
- potency estimated from few doses ([17]; compound concentrations: 100 nM and 1000 nM (sheet 'Samples'), CATDS: 0.11675722362862): 1570 nM
- potency estimated from few doses ([15]; compound concentrations: 100 nM and 1000 nM (sheet 'Samples'), CATDS: 0.15312963325727599): 911 nM

SMILES: CS(=O)(=O)c1ccc(-c2cnc(N)c(C(=O)Nc3ccccc3)n2)cc1 [VE-821]
- potency estimated from few doses ([1]; CATDS: 0.28747433490732499): 334 nM

SMILES: CN1CCN(c2ccc(Nc3nc(N)c(C(=O)c4ccc5c(c4)OCCO5)s3)cc2)CC1 [RO0505124-000]
- potency estimated from few doses ([1]; CATDS: 0.36798074276012699): 137 nM

SMILES: O=S(=O)(CCOCc1ccc(-c2ccc3ncnc(Nc4ccc(OCc5cccc(F)c5)c(Cl)c4)c3c2)o1)c1ccccc1 [GW615311X]
- potency estimated from few doses ([1]; CATDS: 2.2498747845654098E-2): 2280 nM
- potency estimated from few doses ([6]; compound concentrations: 100 nM and 1000 nM (sheet 'Samples'), CATDS: 3.2222679542607199E-2): 1020 nM
- potency estimated from few doses ([11]; compound concentrations: 100 nM and 1000 nM (sheet 'Samples'), CATDS: 2.6639361665983699E-2): 1500 nM
- potency estimated from few doses ([7]; CATDS: 2.2235644452826799E-2): 2360 nM
- potency estimated from few doses ([18]; CATDS: 3.2678630734210498E-2): 992 nM
- potency estimated from few doses ([15]; compound concentrations: 100 nM and 1000 nM (sheet 'Samples'), CATDS: 2.28065209428794E-2): 2200 nM
- potency estimated from few doses ([19]; compound concentrations: 100 nM and 1000 nM (sheet 'Samples'), CATDS: 2.7047929037046701E-2): 1450 nM

SMILES: Fc1ccc(-c2c(-c3ccncc3)[nH]c3nccnc23)cc1 [RO1155697-000]
- potency estimated from few doses [17, 20]: 1070 nM
- potency estimated from few doses [15, 20]: 31.1 nM

SMILES: N#Cc1cccc(Nc2nccc(-c3cnn4ncccc34)n2)c1 [GW778894X]
- potency estimated from few doses [10, 20]: 1830 nM

SMILES: Nc1nc(N)c2nc(-c3ccccc3)[nH]c2n1 [SKF-12778]
- potency estimated from few doses [6, 20]: 1110 nM
- potency estimated from few doses [5, 20]: 1640 nM

SMILES: CC(=O)c1c(-c2ccncc2)[nH]c(-c2ccncc2)c1C [GW493036X]
- potency estimated from few doses [15, 20]: 1070 nM

SMILES: COc1cc2ncn(-c3cc(OCc4cccs4)c(C(N)=O)s3)c2cc1OC [GSK312948A]
- potency estimated from few doses [8, 20]: 109 nM

SMILES: CC(C)c1nc(-c2ccc(F)c(NS(=O)(=O)c3c(F)cccc3F)c2)c(-c2ccnc(Nc3ccc(N4CCOCC4)nc3)n2)s1 [GSK1804250A]
- potency estimated from few doses [11, 20]: 125 nM

SMILES: COc1cc2ncn(-c3cc(OCCCc4ccccc4)c(C(N)=O)s3)c2cc1OC [GSK205189A]
- potency estimated from few doses [19, 20]: 1310 nM

SMILES: COc1cc2ncn(-c3cc(OCc4ccncc4)c(C(N)=O)s3)c2cc1OC [GSK336313A]
- potency estimated from few doses [8, 20]: 1930 nM

SMILES: COc1cc2ncn(-c3cc(OCc4sccc4Cl)c(C(N)=O)s3)c2cc1OC [GSK448459A]
- potency estimated from few doses [8, 20]: 333 nM

SMILES: COc1ccc(-c2ccncc2)cc1C(N)=O [GSK605714A]
- potency estimated from few doses ([1]; CATDS: 0.66413142428119099): 619 nM

SMILES: COc1ccc(S(=O)(=O)NC2CCN(c3cc(C)nc(Nc4cccc(C#N)c4)n3)CC2)cc1.O=C(O)C(F)(F)F [GSK1653539A]
- potency estimated from few doses ([18]; CATDS: 0.32479738642046602): 1380 nM
